Inconclusive results are not listed. The source made the active and inactive calls. Calls follow the shape of the dose curve; as a rule, active = well fitted inhibition curve with a large enough effect; inconclusive = small, poorly fitted or top-dose-only effect; inactive = flat fitted curve, though single readings scatter.

Consider 40 compounds from PubChem BioAssay (NCATS).
% is scaled to controls: 0 for no effect and ±100 for the full control effect.

The assay relates to MCC-26. The assay is described as follows: qHTS assay to identify novel small-molecules to repurpose for Merkel cell carcinoma treatment (AID 1296009). Also: nearly all actives have a fitted effect of over 60% in size. The conditions noted are these: MCC and control cell lines, CellTiter-Glo viability, 72 h; series mostly up to 46 µM; activity change, negative = cytotoxicity: at the top concentration. An excerpt:
MCC is a rare and aggressive neuroendocrine skin cancer with limited treatment options. Approximately 80% of MCCs have the Merkel cell polyomavirus (MCPyV) DNA integrated into the host genome (virus-positive: VP-MCC) and viral oncogenes drive oncogenesis. The remaining MCCs are virus-negative (VN-MCC) and are caused by UV mutagenesis. To identify novel treatments for VP-MCC and/or VN-MCC we screened three VP-MCC cell lines (WAGA, MKL-1, MKL-2), three VN-MCC cell lines (MCC-13, MCC-26, UISO), and four immortalized, non-transformed control cell lines (HaCaT, HEK293T, CRL7250, NIH-3T3) against ~2,400 compounds in the NCGC Pharmaceutical Collection (NPC) and ~1,900 compounds in the Mechanism Interrogation PlatE (MiPE). Using cell viability as a readout (CellTiter-Glo assay) we found both overlapping and distinct drugs that can be repurposed for the treatment of VP-MCC and VN-MCC.
A high-throughput screen was conducted in 1536-well white flat bottom plates (Corning) on a Kalypsys robotic system. Cell lines WAGA, MKL-1, MKL-2, MCC-13, MCC-26, UISO, HaCaT, HEK293T, CRL7250, and NIH-3T3 were screened against 2 small molecule annotated drug libraries NPC and MIPE in dose response (8 and 11 pt. respectively) measuring cell viability after 72 hours of incubation. […] A 1,536 pintool (Kalypsys) was used to transfer 23 nL of compound in DMSO to the 1,536-well assay plates. After 72 hr incubation at 37 degree celsius, 2.5 uL of CellTiter-Glo (Promega) was dispensed into each well using a BiorapTR. Plates were incubated at room temperature for 10 min, transferred to a ViewLux (PerkinElmer) and the luminescence was recorded using an exposure time of 2 seconds. Relative luminescence units (RLUs) were normalized to in-plate controls (no cells as a positive (cytotoxicity) control, DMSO as negative control) and the normalized data was processed using NCATS in-house software.
In general terms: qHTS replaces the single test concentration by a dilution series.
`NC(=O)NNc1ccccc1`: the “activity change, negative = cytotoxicity” value is -7.32% (inactive).
`C[C@@H]1CC[C@@]2(OC1)O[C@H]1C[C@H]3[C@@H]4CC[C@H]5C[C@@H](O)CC[C@]5(C)[C@H]4CC(=O)[C@]3(C)[C@H]1[C@@H]2C`: the activity change, negative = cytotoxicity is 5.06% [at 4.84 µM] (inactive).
In the case of `CCC(=O)c1ccc(O)cc1`, the “activity change, negative = cytotoxicity” value was 2.71% (inactive).
For `N[C@H]1C(O)O[C@H](CO)[C@@H](O)[C@@H]1O` (stereo not given in full), the “activity change, negative = cytotoxicity” value is -8.15% (inactive).
Turning to `CC(=O)c1ccc2c(c1)N(CCCN(C)C)c1ccccc1S2`, the “activity change, negative = cytotoxicity” value is -8.74% (inactive).
As to `CC[C@@]1(c2ccccc2)NC(=O)N(C)C1=O`, the “activity change, negative = cytotoxicity” value is 9.19% (inactive).
In the case of `O=S(=O)(O)c1cc(I)c(O)c2ncccc12`, the “activity change, negative = cytotoxicity” value was 3.18% (inactive).
With `NC(=O)NC(=O)Cc1ccccc1`, the “activity change, negative = cytotoxicity” value is -3.67% (inactive).
Turning to `CC1CC(OC(=O)C(O)c2ccccc2)CC(C)(C)N1C` (stereo not given), the “activity change, negative = cytotoxicity” value was 9.22% (inactive).
The same measure for `C[C@H](N)[C@H](O)c1cccc(O)c1`: 14.1% (inactive); for `CCCCN(CCCC)CC(O)c1cc(Cl)cc2c1-c1ccc(Cl)cc1/C2=C/c1ccc(Cl)cc1` (stereo not given): 4.22% (inactive).
For `Nc1nc2c(ncn2CCC(CO)CO)c(=O)[nH]1`, the “activity change, negative = cytotoxicity” value was -5.43% (inactive).
Take `Cc1cc(O)cc2c1O[C@](C)(CCC[C@H](C)CCC[C@H](C)CCCC(C)C)CC2`: the “activity change, negative = cytotoxicity” value was -6.8% (inactive).
To `O=S(=O)(O)NC1CCCCC1` belongs 1.72% (inactive).
With `Nc1ccc(S(=O)(=O)NC(=O)c2ccccc2)cc1`, the “activity change, negative = cytotoxicity” value was -11.2% (inactive).
Turning to `CNCCCC1c2ccccc2C=Cc2ccccc21`, the “activity change, negative = cytotoxicity” value was -15.1% (inactive).
As to `COCCOC(=O)C1=C(C)NC(C)=C(C(=O)OC/C=C/c2ccccc2)C1c1cccc([N+](=O)[O-])c1` (stereo not given), the “activity change, negative = cytotoxicity” value was -9.45% (inactive).
With `COc1ccc2cc1Oc1ccc(cc1)C[C@H]1c3c(cc4c(c3Oc3cc5c(cc3OC)CCN(C)[C@@H]5C2)OCO4)CCN1C`, the “activity change, negative = cytotoxicity” value was -12.8% (inactive).
`CC1(C)CO[C@@H](CC(=O)O)CN1`: the “activity change, negative = cytotoxicity” value was 14.4% (inactive).
As for `NC1CCN(c2cccc(Cl)n2)CC1`, the “activity change, negative = cytotoxicity” value was 8.5% (inactive).
`C[C@H]1O[C@@H](n2cc(F)c(=O)[nH]c2=O)[C@H](O)[C@@H]1O`: the “activity change, negative = cytotoxicity” value was -3.12% (inactive).
Take `C=CCn1c(=O)n([C@@H]2O[C@H](CO)[C@@H](O)[C@H]2O)c2nc(N)[nH]c(=O)c21`: the “activity change, negative = cytotoxicity” value was 2.17% (inactive).
The same measure for `CN1[C@@H]2CC(OC(=O)[C@H](CO)c3ccccc3)C[C@H]1[C@@H]1O[C@@H]12` (stereo not given in full): -19.4% (inactive); for `CC(=O)NC(Cc1ccccc1)C(=O)O` (stereo not given): -0.796% (inactive); for `CC(O)CN(CCN(CC(C)O)CC(C)O)CC(C)O` (stereo not given): 9.59% (inactive).
To `Cn1c(=O)c2c(ncn2CC2OCCO2)n(C)c1=O` belongs 15.5% (inactive); to `C/C(=C(\CCOP(=O)(O)O)SC(=O)c1ccccc1)N(C=O)Cc1cnc(C)nc1N`, 20.3% [at 4.84 µM] (inactive).
As to `O=C(O)[C@@H]1CSCN1`, the “activity change, negative = cytotoxicity” value was -15.3% (inactive).
For `CCCCOc1cc(C(=O)OCCN(CC)CC)ccc1N`, the “activity change, negative = cytotoxicity” value was -6.25% (inactive).
In the case of `O=C(O)[C@H](O)c1ccccc1`, the “activity change, negative = cytotoxicity” value was 8.24% (inactive).
For the compound `COC(=O)C1=C(C)NC(C)=C(C(=O)OC)C1c1ccccc1[N+](=O)[O-]`, the “activity change, negative = cytotoxicity” value was -16.4% (inactive).
As for `N[C@H](C(=O)O)c1ccc(O)cc1`, the “activity change, negative = cytotoxicity” value was 14.1% [at 16.1 µM] (inactive).
To `CC(COc1ccccc1)NC(C)C(O)c1ccc(O)cc1` (stereo not given) belongs 12.6% (inactive); to `[O-][n+]1cccc(CO)c1`, 10.8% (inactive).
On to `O=Cc1ccccc1C=O`, for which the “activity change, negative = cytotoxicity” value was 8.54% (inactive).
To `CN(C)CCCO[C@@H]1[C@H]2OC(C)(C)O[C@H]2O[C@@H]1C(O)CO` (stereo not given in full) belongs 9.06% (inactive); to `OC[C@H]1O[C@@H](O[C@@H]2[C@@H](CO)O[C@](O)(CO)[C@H]2O)[C@H](O)[C@@H](O)[C@H]1O`, -8.21% (inactive).
For the compound `CC(=O)CCC(=O)O`, the “activity change, negative = cytotoxicity” value was 9.01% (inactive).
The same measure for `CC1(C)OC(=O)NC1=O`: 7.34% (inactive); for `CCCCCCCCCCCCCCCCCCOCC(O)CO` (stereo not given): 5.52% (inactive).
